Assay results taken from PubChem BioAssay AID1159580 (chemical genetic matrix, 2015).
Several values for one entry are separate records, joined by “and”; a condition that tells them apart may be missing. Equal entries are not always repeated. Among all 5,500 compounds or so, about 2,000 (36%) were called active. About 18% were inconclusive and are not listed. No stated cut-off is given here; in the data, active means normalized growth mostly below about 0.91 (no sharp cut-off); inconclusive means no clear call, values can overlap the other calls; inactive means mostly above about 0.92. The list shows a part of the results.

Experiment: chemical genetic growth profiling, strain panel (AID 1159580);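 further: tested at 20 µM; growth read once vehicle control cultures reached saturation at 30 °C; 1 = growth at the plate median or of vehicle wells; lower values mean less growth of the strain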
Settings: S. cerevisiae deletion strains, growth OD

Measured: normalized growth

O=C1NC(O)=NC1(c1ccccc1)c1ccccc1
inactive: locus YAL013W, strain DEP1, hits give low values 1.01 and 0.988 | locus YAL021C, strain ccr4, hits give low values 1.01 | locus YAL026C, strain drs2, hits give low values 1.01 | locus YAL030W, strain snc1, hits give low values 1.02 | locus YAL040C, strain CLN3, hits give low values 0.959 | locus YBL061C, strain skt5, hits give low values 1.01 | locus YBR009C, strain hhf1, hits give low values 1 | locus YBR021W, strain FUR4, hits give low values 0.995 | locus YBR023C, strain chs3, hits give low values 1.03 | locus YBR171W, strain sec66, hits give low values 1.02 | locus YBR229C, strain ROT2, hits give low values 1 | locus YBR231C, strain swc5, hits give low values 1.02 | locus YBR279W, strain paf1, hits give low values 1.01 | locus YCL011C, strain gbp2, hits give low values 1.02 | locus YCL016C, strain dcc1, hits give low values 1.02 | locus YCL029C, strain bik1, hits give low values 1.03 | locus YCL061C, strain MRC1 (second series), hits give low values 0.986 | locus YCL061C, strain MRC1, hits give low values 1.01 | locus YCL069W, strain vba3, hits give low values 1.02 | locus YCR088W, strain abp1, hits give low values 1.01 | locus YDL005C, strain med2, hits give low values 1.03 | locus YDL035C, strain GPR1, hits give low values 1.01 | locus YDL040C, strain nat1, hits give low values 1.02 | locus YDL074C, strain BRE1, hits give low values 1.02 | locus YDL101C, strain DUN1, hits give low values 1.01 | locus YDL134C, strain PPH21, hits give low values 1.01 | locus YDL185W, strain tfp1, hits give low values 1.01 | locus YDL192W, strain arf1, hits give low values 1.01 | locus YDR001C, strain nth1, hits give low values 1.02 | locus YDR069C, strain doa4, hits give low values 0.999 | locus YDR101C, strain arx1, hits give low values 1.01 | locus YDR137W, strain rgp1, hits give low values 1.04 | locus YDR150W, strain NUM1, hits give low values 1.01 | locus YDR159W, strain sac3, hits give low values 0.98 | locus YDR162C, strain NBP2, hits give low values 1.01 | locus YDR195W, strain ref2 0.987 | locus YDR297W, strain sur2, hits give low values 1.02 | locus YDR318W, strain mcm21, hits give low values 1.02 | locus YDR334W, strain swr1, hits give low values 1.01 | locus YDR335W, strain msn5, hits give low values 1.02 | locus YDR363W, strain ESC2, hits give low values 0.954 | locus YDR388W, hits give low values 1.02 | locus YDR392W, strain spt3, hits give low values 0.932 | locus YDR502C, strain sam2, hits give low values 1 | locus YEL003W, strain gim4, hits give low values 1 | locus YEL037C, strain rad23, hits give low values 1.01 | locus YEL061C, strain CIN8 (second series), hits give low values 1.02 | locus YEL061C, strain CIN8, hits give low values 1.01 | locus YER002W, strain NOP16, hits give low values 0.972 | locus YER015W, strain faa2, hits give low values 1 | locus YER016W, strain bim1, hits give low values 1.02 | locus YER110C, hits give low values 1.01 | locus YER111C, strain swi4, hits give low values 1.02 | locus YER155C, strain BEM2 (second series), hits give low values 0.994 | locus YER155C, strain BEM2, hits give low values 1.02 | locus YER167W, strain BCK2, hits give low values 1.01 | locus YFR010W, strain ubp6, hits give low values 1.01 | locus YGL078C, strain dbp3, hits give low values 1.01 | locus YGL086W, strain mad1, hits give low values 0.997 | locus YGL167C, strain pmr1, hits give low values 1.03 | locus YGL173C, strain kem1, hits give low values 1.01 | locus YGL227W, strain vid30, hits give low values 1.02 | locus YGL240W, strain doc1, hits give low values 1.01 | locus YGL248W, strain PDE1, hits give low values 1.01 | locus YGL253W, strain hxk2, hits give low values 1.01 | locus YGR078C, strain PAC10, hits give low values 1.01 | locus YGR135W, strain pre9, hits give low values 1.01 | locus YGR229C, strain SMI1, hits give low values 0.998 | locus YGR252W, strain gcn5, hits give low values 0.923 | locus YHR013C, strain ard1, hits give low values 1.02 | locus YHR027C, strain rpn1, hits give low values 1.01 | locus YHR030C, strain SLT2, hits give low values 1.01 and 0.991 | locus YHR079C, strain IRE1 (second series), hits give low values 1.03 | locus YHR079C, strain IRE1, hits give low values 0.991 | locus YHR094C, strain hxt1, hits give low values 1.01 | locus YHR129C, strain ARP1, hits give low values 1.01 | locus YHR142W, strain chs7, hits give low values 1.03 | locus YHR200W, strain rpn10, hits give low values 1.01 | locus YIL066C, strain RNR3, hits give low values 1.02 | locus YIL073C, strain SPO22, hits give low values 1.03 | locus YIL125W, strain kgd1, hits give low values 1.01 | locus YIR030C, strain dcg1, hits give low values 1.01 | locus YJL092W, strain hpr5, hits give low values 1.01 | locus YJL095W, strain BCK1 (second series), hits give low values 1.02 | locus YJL095W, strain BCK1, hits give low values 1.01 | locus YJL115W, strain asf1, hits give low values 1.01 | locus YJL129C, strain trk1, hits give low values 1.02 | locus YJL134W, strain LCB3, hits give low values 1 | locus YJL154C, strain vps35, hits give low values 1.02 | locus YJL164C, strain tpk1, hits give low values 1.01 | locus YJL166W, strain qcr8, hits give low values 1.02 | locus YJL168C, strain set2, hits give low values 1.01 | locus YJL187C, strain SWE1 (second series), hits give low values 1.02 | locus YJL187C, strain SWE1, hits give low values 1.02 | locus YJR043C, strain POL32, hits give low values 1.01 | locus YJR066W, strain TOR1, hits give low values 0.96
